# How the values were obtained:
# Assay in all cases: PBM binding z-score (relative to random genomic background probes); higher = stronger binding; sequences stand for … in GC…GCGATTGACAGCGTAGAATGAAGG
# [1] = tested on: FXR:RXRa (NR concentration 270 nM, RXRa partner concentration 90 nM)
# Outline: (§1)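 Custom Agilent 4×180K protein-binding microarrays carried double-stranded probes, each with a 34-nt variable region. These regions held direct-repeat seeds, single-nucleotide variants, half-site ablations and random human genomic background sequences. Ligand-free nuclear receptor dimers were incubated on the arrays for 1 h, antibodies against each partner (one per run) detected binding, and scanned fluorescence was regression-normalized. Binding z-scores take the random background probes as reference.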
# [2] = tested on: LXRa homodimer (NR concentration 270 nM)
# Outline: as §1
# [3] = tested on: LXRb homodimer (NR concentration 270 nM)
# Outline: as §1
# [4] = tested on: PPARg:RXRa (NR concentration 180 nM, RXRa partner concentration 90 nM)
# Outline: as §1
# [5] = tested on: PPARg:RXRa 270nM:90nM, anti-RXR (NR concentration 270 nM, RXRa partner concentration 90 nM)
# Outline: as §1
# [6] = tested on: PPARg:RXRa 30nM:10nM, anti-RXR (NR concentration 30 nM, RXRa partner concentration 10 nM)
# Outline: as §1
# [7] = tested on: PPARg:RXRa 90nM:30nM, anti-RXR (NR concentration 90 nM, RXRa partner concentration 30 nM)
# Outline: as §1
# [8] = tested on: PPARg:RXRa DBDmut IVT, anti-RXR (DBD mutation: RXRa K156A/R161A, NR concentration 270 nM, RXRa partner concentration 90 nM)
# Outline: as §1
# [9] = tested on: PPARg:RXRa IVT, anti-PPARg (NR concentration 270 nM, RXRa partner concentration 90 nM)
# Outline: as §1
# [10] = tested on: PPARg DBDmut:RXRa IVT, anti-PPARg (DBD mutation: PPARg1 K132A/R137A, NR concentration 270 nM, RXRa partner concentration 90 nM)
# Outline: as §1
# [11] = tested on: PPARg DBDmut IVT, anti-PPARg (DBD mutation: PPARg1 K132A/R137A, NR concentration 270 nM)
# Outline: as §1
# [12] = tested on: PPARg homodimer (NR concentration 180 nM)
# Outline: as §1
# [13] = tested on: PXR:RXRa (NR concentration 270 nM, RXRa partner concentration 90 nM)
# Outline: as §1
# [14] = tested on: PXR homodimer (NR concentration 270 nM)
# Outline: as §1
# [15] = tested on: RARa:RXR (NR concentration 270 nM, RXRa partner concentration 90 nM)
# Outline: as §1
# [16] = tested on: RARa homodimer (NR concentration 270 nM)
# Outline: as §1
# [17] = tested on: RARb:RXRa (NR concentration 270 nM, RXRa partner concentration 90 nM)
# Outline: as §1
# [18] = tested on: RARb homodimer (NR concentration 270 nM)
# Outline: as §1
# [19] = tested on: LXRa:RXRa (NR concentration 270 nM, RXRa partner concentration 90 nM)
# Outline: as §1
# [20] = tested on: PPARa:RXRa (NR concentration 270 nM, RXRa partner concentration 90 nM)
# Outline: as §1
Sequence,PBM binding z-score [1],PBM binding z-score [2],PBM binding z-score [3],PBM binding z-score [4],PBM binding z-score [5],PBM binding z-score [6],PBM binding z-score [7],PBM binding z-score [8],PBM binding z-score [9],PBM binding z-score [10],PBM binding z-score [11],PBM binding z-score [12],PBM binding z-score [13],PBM binding z-score [14],PBM binding z-score [15],PBM binding z-score [16],PBM binding z-score [17],PBM binding z-score [18],PBM binding z-score [19],PBM binding z-score [20]
CCTACTGGGCCAAAGGTGATTGATTCCAATGCTC,-0.0621,-0.216,-0.106,8.87,7.96,7.6,8.66,5.69,5.36,0.238,0.204,0.439,0.0253,-0.311,0.327,-0.309,0.815,0.601,–,–
CAAACTAGGTCACTAAAGGTCAAAGTCGAATGAC,7.13,10.4,4.07,10.1,8.33,6.31,8.16,8.1,8.98,4.79,2.9,5.36,6.84,2.87,7.45,3.41,5.53,5.66,–,–
TAGCCTAGTTCATGCGGGCCAGTATAGTGTCGGC,-0.33,-0.511,-0.772,-0.0909,-0.0482,-0.651,-0.319,0.864,0.949,-0.253,-0.528,-0.545,0.59,0.113,-0.185,-0.774,1.05,0.519,–,–
CCTACGGGGCCACGAAAGGTCATTGATTCAGTGA,4.71,4.26,0.262,2.82,3.88,1.18,2.46,1.57,2.93,-0.766,-1.47,3.09,6.2,2.54,5.88,0.351,4.55,5.16,–,–
TCTAGTTGGTCACGGAGGTCCCACACGACGGGTA,-0.177,0.0478,-0.115,0.739,1.93,3.06,2.25,1.68,2.31,0.993,1.03,0.373,0.138,-0.319,0.243,0.299,1.57,1.32,–,–
AGAATGAGGTTAAGTTCAGGGAAACAGAATACAT,4.05,0.441,-0.00698,3.45,3.89,1.62,3.51,3.13,3.33,1.62,0.811,1.08,3.31,1.91,3.03,0.895,3.17,2.6,–,–
AGAATGAGGTTAAACGTAGATCAGGGAAGAAAGT,4.05,-0.194,0.141,4,4.04,1.87,3.12,6.01,3.75,1.56,1.02,1.3,1.73,0.319,2.69,0.469,2.23,1.19,–,–
TCTTGTAGGTCAATAGAGGTTAAGAAAGTGCGCT,4.77,3.93,1.17,6.67,5.94,4.32,5.5,7.07,7.76,2.66,2.4,2.69,5.67,0.719,4.2,1.13,4.09,3.81,–,–
CGTCCAAGGTCATATGAGGTCAGTGAAGACAGAT,7.7,6.17,2.22,4.87,5.72,2.34,4.36,3.46,3.84,0.668,0.114,4.65,7.23,9.26,6.07,2.7,5.34,5.47,–,–
ATATGTAGGTTACATCCGGGTCATCCAGGCTATG,1.91,1.67,0.838,6.12,5.21,2.47,4.55,7.32,7.51,3.31,2.5,2.45,3.45,1.14,3.67,0.961,2.3,3.26,–,–
ATCGAAAGGTCTAAGGTGAGTATACCCACCCGAA,0.614,-0.103,-0.0723,1.52,2.08,0.802,1.56,-0.401,1.2,0.696,0.446,0.384,0.515,0.247,1.35,0.59,1.53,1.08,–,–
CCTAGTTGGTCAAGGTCACATACGCTATAGGTAC,3.98,1.97,1.23,3.3,3.43,1.17,2.91,2.23,3.3,1.13,1,3.03,4.1,2.39,4.46,2.55,3.95,4.15,–,–
CCTACTGGTCCAAGGTCATTGATCAGTCAAAGCA,3.53,2.3,0.894,1.77,3.04,0.847,2.12,0.394,1.68,-0.223,-0.605,3.61,4.18,2.61,4.13,1.23,3.33,3.76,–,–
ATATGTAGTTTATCGGGTCATTCAGTTTGCGCAT,2.53,3.41,0.952,1.86,2.34,0.761,1.64,2.99,3.77,1.29,1.84,1.72,3.46,7.31,3.03,1.18,2.26,2.91,–,–
ACGCGGAGGACAAAGGTCAGAGCTACGCCAGTGA,–,1.02,0.25,7.04,6.29,4.31,6.15,0.442,3.08,-0.183,-0.911,2.67,3.88,0.273,5.05,0.759,4.48,4.11,4.13,4.75

# — the supplement of paper PMC6555819
